ALOX12 inh = Primary qHTS assay for inhibitors of human arachidonate 12S-lipoxygenase (ALOX12): Round 2 | 1.1% of 580,000 active | purified 12hLO, xylenol orange hydroperoxide absorbance | Polyunsaturated fatty acid lipoxygenase ALOX12 (Homo sapiens), P18054 | AID 1671190, 2021 | Potency, µM (series often up to 108 µM), for the others: at the top dose activity change, negative = inhibition, most hits filed as inhibitors; note: % is set by controls: 0 for no effect and ±100 for the full control effect
Target sequence (P18054 whole entry, looked up): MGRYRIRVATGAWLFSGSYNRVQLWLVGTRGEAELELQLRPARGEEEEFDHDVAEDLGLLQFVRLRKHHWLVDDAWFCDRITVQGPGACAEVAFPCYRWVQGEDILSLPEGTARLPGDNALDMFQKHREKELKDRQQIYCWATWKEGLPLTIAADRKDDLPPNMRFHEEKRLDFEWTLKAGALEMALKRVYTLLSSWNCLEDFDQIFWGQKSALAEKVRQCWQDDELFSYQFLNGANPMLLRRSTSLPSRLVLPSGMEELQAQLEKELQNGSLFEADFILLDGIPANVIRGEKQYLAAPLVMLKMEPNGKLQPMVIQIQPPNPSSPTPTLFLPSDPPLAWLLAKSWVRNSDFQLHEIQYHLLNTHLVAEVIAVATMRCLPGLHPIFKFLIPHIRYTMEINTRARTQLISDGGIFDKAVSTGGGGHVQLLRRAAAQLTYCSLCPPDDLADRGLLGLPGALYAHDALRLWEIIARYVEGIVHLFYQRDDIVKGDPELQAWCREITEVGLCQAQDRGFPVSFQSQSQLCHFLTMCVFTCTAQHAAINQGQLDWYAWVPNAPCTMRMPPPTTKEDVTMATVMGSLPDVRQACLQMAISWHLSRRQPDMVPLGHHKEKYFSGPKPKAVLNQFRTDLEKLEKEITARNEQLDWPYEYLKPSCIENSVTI
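Purified human 12hLO at 150 nM in 25 mM Hepes, 0.01% Triton X-100, pH 7.0, preincubated 15 min at room temperature with compound. Reaction started with 40 uM arachidonic acid, 30 min at room temperature. Hydroperoxide measured by Fe-xylenol orange, 573/405 nm absorbance ratio.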
ATXN viability = Viability Counterscreen for Primary qHTS for Inhibitors of ATXN expression | Potency, µM (highest dose often 56.7 µM), most hits filed as cytotoxic | 0.49% of 400,000 active | S2 cells (HEK-293 line with an ATXN2-luciferase reporter) viability, CellTiter-Fluor protease fluorescence, 24 h; note: nearly all actives have a fitted effect of over 40% in size
ATXN2 expr inh = Primary qHTS for Inhibitors of ATXN expression. HEK-293 ATXN2-luciferase reporter, luminescence, 24 h. Potency, µM (titrated, usually from 57 µM), without a hit: at the highest dose activity change, negative = inhibition, most hits filed as inhibitors. 0.72% of 360,000 active. AID 1745845, 2022; note: % is set by controls: 0 for no effect and ±100 for the full control effect; nearly all actives have a fitted effect of over 55% in size
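qHTS (up to 57 uM final) was run with 24 h compound exposure of reporter cells at 37 °C. Each well was multiplexed: SteadyGlo luminescence measured ATXN2-luciferase expression after a fluorogenic Gly-Phe-AFC viability readout (25 uM final).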
HepG2 viability = qHTS for Inhibitors of TGF-b: Cytotox Counterscreen. HepG2 CAGA-GFP viability, ATP luminescence, 18 h. Potency, µM (top dose mostly 46.1 µM), without a hit: at the highest dose activity change, negative = cytotoxicity, actives largely listed as cytotoxic. 0.76% of 410,000 active
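CellTiter-Glo luminescence gave cytotoxicity after 18 hours at 37 degrees C. The cells were HepG2 CAGA-GFP in 1% FBS DMEM, stimulated with 500 pg/mL TGF-beta after compound addition. %Activity was normalised to no-cell wells (complete cell-killing) and DMSO (no toxicity), and curves were fitted and classified.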
TGFb SMAD3 inh = qHTS for Inhibitors of TGF-b. HepG2 CAGA-GFP TGF-b/SMAD3 reporter, GFP fluorescence, 18 h; TGF-beta stimulated, 500 pg/mL final. Potency, µM (top dose mostly 46.1 µM), for inactives: at the top dose activity, negative = inhibition, usual class: inhibitors. 1.2% of 410,000 active; note: % is set by controls: 0 for no effect and ±100 for the full control effect; nearly all actives have a fitted effect of over 65% in size
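GFP signal (ex488/em500-530) from TGF-beta-stimulated HEPG2 CAGA-GFP cells, 500 pg/mL final, 18 h at 37 degrees C in DMEM plus 1% FBS, normalized to unstimulated and DMSO-stimulated controls.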
Starred values were filed as active, the others as inactive; i = inactive; ? = inconclusive; . = not tested or not shown; ! = not active in a repeat; [ ] = remark or other dose. Most compounds without a hit are left out; they make up all but 2.7% or so of the library. Calls come from the whole dose curve; as a rule, active = well fitted curve in the direction sought with a large enough effect; inconclusive = small, poorly fitted or top-dose-only effect, or another doubt; inactive = no such curve, though single readings can be large; an effect the other way counts as inactive or inconclusive. Potency is the fitted concentration of half-maximal effect.

SMILES	ALOX12 inh	ATXN viability	ATXN2 expr inh	HepG2 viability	TGFb SMAD3 inh
Cc1ccc(-c2csc(Nc3ccccn3)n2)cc1C	32µM*	.	.	.	.
Cc1sc2nnn(CC(=O)N3CCN(C(=O)c4ccco4)CC3)c(=O)c2c1C	-17%	i	2%	5%	-22%
CCOc1ccccc1CN1CCCC2(Cc3ccccc3CNC2=O)C1 (configuration not stated)	0%[6.33 µM]	.	.	.	.
O=C(NC(c1ccc(F)cc1)c1ccc2ccccc2n1)C1CCN(Cc2ccc3ccccc3n2)CC1 (configuration not stated)	16µM*	?	-23%	-47%	13µM*
Cc1cc(C)c(C(=O)COC(=O)c2cccc(C)c2C)cc1C	-10%	.	.	.	.
CC1=Nc2cc(C(=O)O)ccc2Sc2ccc(C)cc21	0%	i	11%[11.3 µM]	5%	0%
O=C1NC[C@H](Cc2ccccc2)N(C[C@H]2CCCN2C[C@H](Cc2ccccc2)N2C[C@H](Cc3ccc(O)cc3)N(CC3CCCCCC3)C(=O)C2=O)C1=O	?	?	?	3%	?
CCC(=O)C1=C(c2ccc(Cl)cc2)N(C(=O)CC)n2c(C)nnc2S1	-19%	.	.	-29%	6.3µM*
COc1ccccc1Cc1c(-c2ccc(C#N)cc2)nc2ccc(Br)cn12	25µM*	i	5%	-23%	-7%
O=C(CSc1nc2ccccc2n1C(F)F)c1ccc(F)cc1F	-9%	.	.	.	.
O=C(CN1C2=NCCN2c2ccccc21)c1ccc2c(c1)OCO2	6%	16µM*	-34%	-8%	-25%
Nc1nccnc1C(=O)NCc1ccc(Oc2ccc(F)cc2)cc1	-3%	.	.	.	.
Cc1ccc(S(=O)(=O)N2CC3(O)CN(C(=O)OC(C)C)N(C(=O)OC(C)C)CC3(OC(=O)NC3CC3)C2)cc1 (configuration not stated)	-8%	i	5%	.	.
Cc1cccc(NC(=O)NCC2CCN(CCc3ccc(F)cc3)CC2)c1C	35µM*	.	.	.	.
CC(=O)N1CCN(c2ccc([N+](=O)[O-])c(-n3nc(-c4ccc(C)cc4)c4ccccc4c3=O)c2)CC1	-7%	.	.	.	.
COC1CCOC2(CCN(C(=O)c3cc(-c4ccccc4)n[nH]3)CC2)C1 (configuration not stated)	19%	.	.	.	.
COc1ccc(-c2nc3ccc(C)cn3c2CC(C)(C)C)cc1OC	-30%	.	28µM*	-52%	?
Cc1ccc(S(=O)(=O)N2[C@@H](c3ccc(Br)cc3)C(C(=O)O)=CC[C@H]2c2ccc(C(C)C)cc2)cc1	35µM*	?	-9%	-4%	9%
O=C1NC[C@H](Cc2ccc(O)cc2)N(C[C@@H]2CCCN2C[C@H](Cc2ccccc2)N2C[C@H](Cc3ccc(O)cc3)N(CC3CCCCCC3)C(=O)C2=O)C1=O	25µM*	i	0%	.	.
Cc1ccccc1NC(=O)CSc1n[nH]c(-c2ccccn2)n1	-1%	?	22µM*	-33%	-17%
Cc1ccccc1C(=O)NCCc1csc(-c2ccc(C(F)(F)F)cc2)n1	-20%	.	.	-1%	0%
CC1CCC(C(C)C)C(OC(=O)COC(=O)c2c(F)cccc2Cl)C1 (configuration not stated)	-2%	.	.	.	.
CCOC(=O)CSc1cccc2cccnc12	?	?	20µM*	8.9µM*	?
COc1ccccc1-c1nc(Nc2ccncc2)c2ccccc2n1	28µM*	.	.	.	.
CC(=O)N(Cc1ccccc1)Cc1cc2ccccc2[nH]c1=O	1%	.	.	.	.
SMILES	ALOX12 inh	ATXN viability	ATXN2 expr inh	HepG2 viability	TGFb SMAD3 inh
O=C(CCl)Nc1cccc(-c2cnc3ccccc3n2)c1	-21%	.	?	11µM*	7.1µM*
Cc1ccccc1C1C2=C(CC(C)(C)CC2=O)OC2=C1C(=O)CC(C)(C)C2	-3%	.	.	.	.
Cc1ccc2nc(N(CCCN(C)C)C(=O)c3ccc(Br)s3)sc2c1	?	22µM*!	?	13µM*!	?
C[n+]1ccccc1/C=N/O	?	i	7%	13%	-3%
Cc1ccc(NC2=C/C(=N/S(=O)(=O)c3cccs3)c3ccccc3C2=O)cc1	-17%	7.9µM*	7.9µM*	4µM*	?
CCc1ccc(-c2cc(C(F)(F)F)n3nc(C(=O)Nc4cnn(Cc5ccc(C)cc5)c4)cc3n2)s1	.	?	11µM*	-22%	2%
CCC1(N2CCN(S(=O)(=O)c3cc(F)ccc3C)CC2)CCN(C(=O)NC)C1 (configuration not stated)	-21%	.	.	.	.
CCOC(=O)c1ccc(N2C(=O)c3[nH]nc(-c4ccc(OCC)cc4)c3C2c2ccc(OC)cc2OC)cc1 (configuration not stated)	-23%	i	-5%	-16%	?
CCCCNS(=O)(=O)c1ccc(NC(=O)C2c3ccccc3Oc3ccccc32)cc1	?	i	-31%	10µM*	?
Cc1nc2c(-c3ccccc3)c(C)[nH]n2c(=O)c1Cc1ccc(Br)cc1	-13%	.	.	-46%	2.5µM*
O=C(C[C@H]1C/C=C\C[C@@H](Cc2ccc(F)cc2)C(=O)O[C@H](c2ccccc2)CNC1=O)NCCO	-10%	i	12%	13µM*	-13%
COc1ccc2[nH]c3c(N4CCC(O)(c5cccc(C(F)(F)F)c5)CC4)ncnc3c2c1	-25%[57.4 µM]	?	28µM*	-98%	?
Cc1nc2ccc(NC(=O)c3ccc(S(=O)(=O)N(C)c4ccccc4)cc3)cc2s1	0%	?	30µM*	1%	?
O=C(Nc1ccc(S(=O)(=O)N2CCCCC2c2cccnc2)cc1)c1ccc(Br)cc1 (configuration not stated)	-11%	11µM*	14µM*	-31%	0%
COC(=O)c1[nH]c2ccc(C)cc2c1NC(=O)CCN1CCCCC1	0%	.	.	.	.
Cc1ccc(C(=O)N2C(=S)C(c3ccc(F)cc3)=NC23CCN(C)CC3)cc1	?	25µM*	22µM*	-50%	?
Cc1cccc2[nH]c(C(=O)OCC(=O)N3CCCCC3)cc12	-5%	.	.	.	.
O=C(CN1CCc2ccccc2C1)N1N=C(c2ccco2)CC1c1cccs1 (configuration not stated)	18%	.	.	.	.
O=C(O)CSc1c2c(nc3cc(C(=O)Nc4cccc(C(F)(F)F)c4)ccc13)CCC2	45µM*	i	0%	-2%	1%
CCOc1ccccc1CNC(=O)C1CCN(c2nnc(N3CCCC3=O)s2)CC1	5%	.	.	.	.
CCOC(=O)c1c(C)oc2ccc(O)c(CN(C)C)c12	?	i	-8%	14%	28%
COc1ccc(CNC(=O)C[C@@H]2C[C@@H](C(C)C)[C@H](CNC(=O)c3cccnc3)C=C2C)cc1	4%	.	.	.	.
CC1CCN(CC2CCCCN2)CC1 (configuration not stated)	-3%	.	.	.	.
Cc1ccc(S(=O)(=O)CCC(=O)c2ccc(O)cc2O)cc1	?	i	22%	11µM*	11µM*
COc1ccc(-n2c(SCC(=O)Nc3ccccc3)nc(O)cc2=O)cc1	?	?	.	-8%	?
CCOc1ccc(-c2nnc(N3CCCCC3)c3ccccc23)cc1	-46%	28µM*	?	-28%	-1%
CC(C)(C)c1cc(C(=O)NNc2cc(C(F)(F)F)ccc2Cl)n(Cc2ccccc2)n1	21%	i	?	10µM*	11µM*

From PubChem BioAssay
